Data taken from PubChem BioAssay AID2796 (The Scripps Research Institute Molecular Screening Center, 2010).
About 8,000 (2.5%) of roughly 320,000 compounds were called active. Cut-off read from the data, not from the text of the source: active = activation above about 47%; inactive = the rest. Shown is part of a subset that was picked to be rich in actives.

target: Aryl hydrocarbon receptor (Homo sapiens) (UniProt P35869); assay: AHR activators, primary screen, cell-based, luminescence, luciferase reporter, human (AID 2796); settings: AHR-responsive luciferase reporter cells, at 5 µM, active compounds read high;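 note: 0% = vehicle wells and 100% = reference agonist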
Sequence (P35869 whole entry, looked up): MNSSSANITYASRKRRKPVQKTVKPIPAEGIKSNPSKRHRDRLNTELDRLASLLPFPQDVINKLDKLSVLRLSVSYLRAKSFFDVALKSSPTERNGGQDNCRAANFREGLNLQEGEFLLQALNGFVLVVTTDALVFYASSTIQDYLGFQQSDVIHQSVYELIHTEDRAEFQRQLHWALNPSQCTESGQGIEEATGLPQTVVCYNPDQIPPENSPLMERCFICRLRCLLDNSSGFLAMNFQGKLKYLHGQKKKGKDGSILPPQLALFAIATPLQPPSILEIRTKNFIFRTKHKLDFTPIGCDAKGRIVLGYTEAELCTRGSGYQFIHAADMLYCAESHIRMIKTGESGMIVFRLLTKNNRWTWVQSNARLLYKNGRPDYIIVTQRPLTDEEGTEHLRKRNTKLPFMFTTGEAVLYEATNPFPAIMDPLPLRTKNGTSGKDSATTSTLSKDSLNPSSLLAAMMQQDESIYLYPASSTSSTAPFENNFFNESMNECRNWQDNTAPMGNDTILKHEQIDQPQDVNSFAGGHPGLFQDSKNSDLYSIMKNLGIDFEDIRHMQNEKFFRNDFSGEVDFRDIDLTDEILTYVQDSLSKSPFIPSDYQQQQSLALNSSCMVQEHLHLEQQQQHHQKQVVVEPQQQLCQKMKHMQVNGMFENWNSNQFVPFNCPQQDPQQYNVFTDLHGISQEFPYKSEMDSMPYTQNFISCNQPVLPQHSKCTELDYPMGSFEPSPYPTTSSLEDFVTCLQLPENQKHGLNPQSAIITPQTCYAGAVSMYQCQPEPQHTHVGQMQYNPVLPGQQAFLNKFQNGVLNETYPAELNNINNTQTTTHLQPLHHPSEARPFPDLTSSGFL

activation, active:
CCn1c(=N)n(CC(=O)c2cccc(OC)c2)c2ccccc21 50.3%
COc1ccc(OC)c(-c2csc(-c3cccs3)n2)c1 121%
Cc1nn(-c2ccccc2)c2[nH]c(C(F)(F)F)cc(=O)c12 80.4%
O=C(Nc1cccc(Cl)c1)C1CCCN(c2cnccn2)C1 (stereo not drawn) 82.4%
Fc1ccc2nc(Nc3nc4c(s3)CCCC4)sc2c1 49.8%
Brc1ccc2c(c1)[C@H]1OCC[C@H]1[C@@H](c1cccs1)N2 77.4%
O=C(CN(c1ccc2c(c1)OCCO2)S(=O)(=O)c1ccccc1)Nc1ccc2c(c1)OCO2 79.1%
CN(C)c1nc(Nc2ccc(Cl)c(Cl)c2)nc(N(C)C)n1 130%
Cn1nc(-c2ccc(Cl)cc2)c2cc(C(=O)NCc3ccco3)sc21 79.7%
Oc1ccccc1-c1cc(-c2ccc(Cl)cc2)n[nH]1 52.2%
Nc1c(NCCc2ccccc2)c2ccccc2oc1=O 67.9%

activation, inactive:
Cc1noc(C)c1CSCC(=O)Nc1ccc(Br)cc1Cl -1.92%
C=CCn1cc(C(=O)NCc2ccc(Cl)cc2)c(=O)c2cc(S(=O)(=O)N(CC)CC)ccc21 11.3%
CSc1ncccc1C(=O)Nc1ccc2c(c1)OCO2 32.3%
Cc1cccc(N2CCN(C(=O)/C=C/c3ccco3)CC2)c1C 2.32%
O=C(NNC(=S)NC(=O)c1cn(-c2ccccc2)nc1-c1ccccc1)c1ccncc1 12.3%
COc1ccc(C2=Nc3cc(C)ccc3OC2)cc1 30.2%
NC(=O)C1=C[C@H](c2csc3ccccc23)C[C@H](OCc2ccc(CO)cc2)O1 0.39%
C=CCC[C@@H](Cc1ccc(F)cc1)C(=O)O[C@H](CNC(=O)[C@H](CC=C)CC(=O)N(CCO)Cc1ccccc1)c1ccccc1 -0.27%
COc1ccccc1-c1nnc(-c2ccc(F)cc2)o1 33.5%
Cc1cccc(C(=O)Nc2nnc(Cc3c[nH]c4ccccc34)s2)c1 22.8%
CNS(=O)(=O)c1ccc(C(=O)NCC(=O)NCCc2ccc3c(c2)OCCO3)cc1 -1.1%
O=C(CCNS(=O)(=O)c1ccccc1C(F)(F)F)NCc1ccc2c(c1)OCO2 4.67%
Cc1cc(C)c(S(=O)(=O)c2ccccc2)c(OC(=O)c2c(F)cccc2Cl)n1 -0.47%
Nc1ncc(CN2CCCC(C(=O)Nc3ccc(-c4ccco4)cc3)C2)cn1 (stereo not drawn) 5.9%
CCOC(=O)c1cccc(NC(=O)C2CCN(c3ncnc4c3nc3n4CCCCC3)CC2)c1 2.44%
CC1Cc2ccccc2N1CC(=O)Nc1ccc(S(N)(=O)=O)cc1 (stereo not drawn) 3.1%
CN1c2ccc([N+](=O)[O-])cc2C(C)(C)C12C=Cc1cc(C(=O)O)ccc1O2 (stereo not drawn) 0.9%
COc1ccc(Cl)cc1-n1c(=S)sc2c(=O)n(-c3ccc(F)cc3)c(SCC(=O)O)nc21 3.11%
COc1cc2nc(Cl)nc(NCCO)c2cc1OC -0.57%
COc1cccc(C(O)Cc2nc3ccccc3n2C)c1OC (stereo not drawn) 6.17%
COc1c(O)cc2oc(-c3ccc(O)c(O)c3)cc(=O)c2c1O -2.83%
COc1ccc(C(=O)NCC(=O)N/N=C/c2ccc([N+](=O)[O-])s2)cc1OC -1.7%
CC(Sc1sc(=S)sc1SC(C)C(=O)O)C(=O)O (stereo not drawn) 4.16%
CC(C)(C)C(=O)NCCCNc1ccc([N+](=O)[O-])cc1 2.34%
COC(=O)c1ccc(/C=N/N2C(C)CCCC2C)cc1 (stereo not drawn) -0.9%
Cc1nc2ccccc2c(=O)n1NC(=O)c1ccccc1 -1.87%
CCOC(=O)c1cc(NC(=O)c2cccnc2)ccn1 4.05%
O=C(CC1NCCNC1=O)Nc1ccc(Oc2ccccc2)cc1 (stereo not drawn) 5.88%
COC(=O)CN1C(=O)C(O)=C(C(C)=O)C1c1ccc([N+](=O)[O-])cc1 (stereo not drawn) 0.71%
CCSc1nsc(NC(=O)Nc2ccccc2OC)n1 -2.87%
O=C(Nc1ccc(Cl)cn1)c1ccc2c(c1)OCCO2 -5.76%
CCCN(CCc1ccccc1)C1CCc2c(O)cccc2C1 (stereo not drawn) 3.78%
Clc1ccc(CSc2nnc([C@@H]3CCCN3)o2)cc1 0.21%
C/C(=N\Nc1nc2ccccc2[nH]1)c1cccs1 43.1%
CCCNC(=O)C(=O)Nc1cc2c3c(c1)CCC(=O)N3CCC2 28.5%
COc1ccc(CN2CCC(n3nccc3NC(=O)CCCc3ccccc3)CC2)cc1C -8.72%
CNc1nc(Nc2ccc(C)c(Cl)c2)nc(N)c1[N+](=O)[O-] 38.2%
